Granule exo inh: blocks lytic granule exocytosis | AID 651702 | TALL-104 LAMP-1 surface exposure, flow cytometry; cells stimulated with thapsigargin and PMA | inhibition, % at 10 µM | 0.66% of 360,000 active;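 active = inhibition above about 55%, limit read from the data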
GASC-1 inh: human JMJD2C demethylase inhibition | GST-JMJD2C(1-420) H3K9me3 demethylation, DELFIA europium | inhibition, % at 2.35 µM | 0.069% of 330,000 active | AID 2099;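 active = more than half of a compound's replicate wells show inhibition beyond 50%, single wells judged on their own value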;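 also: signal counts dimethyl H3K9 product captured on neutravidin plate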
Target sequence (Q9H3R0 1-420 limits assumed): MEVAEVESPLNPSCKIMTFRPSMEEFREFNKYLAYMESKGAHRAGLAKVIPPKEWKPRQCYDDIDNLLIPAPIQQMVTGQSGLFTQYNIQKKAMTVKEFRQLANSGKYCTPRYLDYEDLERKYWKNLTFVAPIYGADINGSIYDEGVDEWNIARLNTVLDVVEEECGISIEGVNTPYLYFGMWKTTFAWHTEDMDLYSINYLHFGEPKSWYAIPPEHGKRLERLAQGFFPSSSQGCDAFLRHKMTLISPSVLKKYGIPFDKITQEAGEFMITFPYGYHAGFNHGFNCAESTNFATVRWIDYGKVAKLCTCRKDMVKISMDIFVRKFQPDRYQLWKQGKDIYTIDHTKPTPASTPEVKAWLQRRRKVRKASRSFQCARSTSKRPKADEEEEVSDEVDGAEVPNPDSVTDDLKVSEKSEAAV
PfM18AAP inh: blocks P. falciparum M18 aspartyl aminopeptidase; recombinant PfM18AAP, H-Glu-NHMec fluorogenic cleavage; inhibition, % at 7.35 µM; 1.2% of 290,000 active; AID 1822;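 active = inhibition above the campaign mean inhibition over all tested compounds plus 3 SD, cut at about 28% in these data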
beta cell repl: inducers of beta-cell replication in MIN6 cells; MIN6 cells proliferation, ATPlite luminescence, 48 h; cells starved in 0.2% serum; 100% = growth in 10% serum; proliferation, % at 10 µM; 0.29% of 330,000 active;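 active = compounds whose signal lies at least 3.5 SD above the mean of all wells on their plate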
ALR H2O2 inh: blocks human ALR sulfhydryl oxidase activity | AID 485317 | inhibition, % (concentration not given with the values) | purified ALR, DTT oxidation, H2O2 HRP-luminol luminescence | 3.8% of 290,000 active;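 active = mean replicate inhibition above about 79%, with every replicate also reaching it, limit read from the data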
Target sequence (P55789 whole entry, looked up): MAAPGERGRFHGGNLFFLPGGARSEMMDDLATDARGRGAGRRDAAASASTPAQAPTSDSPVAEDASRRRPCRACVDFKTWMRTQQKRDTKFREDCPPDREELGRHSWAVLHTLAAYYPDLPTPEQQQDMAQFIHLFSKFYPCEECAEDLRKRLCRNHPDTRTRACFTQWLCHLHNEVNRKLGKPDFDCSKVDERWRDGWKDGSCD
SMARCA2 act: SMARCA2 function activation, primary screen; MG213 cells, MMTV-luciferase reporter, dexamethasone, overnight; activation, % at 9.1 µM; 1% of 370,000 active; in the data active = activation above about 7.8%
Each line names hits and unclear results; the compound was inactive in the other large screens; ! = not confirmed by another sample. Compounds with a hit are over-represented: about 5.4% of the library has one in this group of screens.

COc1ccc(N2CCN(C(=O)CN3CCN(C(c4ccccc4)c4ccccc4)CC3)CC2)cc1	none
O=C(NC1CCCCN(Cc2cccc(C(F)(F)F)c2)C1=O)c1cccc([N+](=O)[O-])c1 (configuration not stated)	none (no result: Granule exo inh, GASC-1 inh, PfM18AAP inh, beta cell repl, ALR H2O2 inh)
Cc1ccc(-c2nc(CSCC(=O)N3CCN(c4ccccn4)CC3)c(C)o2)cc1	ALR H2O2 inh 98.5
COc1ccc(OC)c(C2CC(=O)N3CN(c4ccccc4F)CSC3=C2C#N)c1 (configuration not stated)	PfM18AAP inh 28, ALR H2O2 inh 79
O=C(COc1ccccc1)NNc1nc2ccccc2s1	ALR H2O2 inh 99.2
CCN1CCN(C(=S)c2ccc(O)cc2)CC1	PfM18AAP inh 47 (no result: ALR H2O2 inh)
COc1ccc(CSc2nnc(SCC(=O)Nc3ccc4c(c3)OCO4)s2)cc1	none (no result: Granule exo inh, GASC-1 inh, PfM18AAP inh, beta cell repl, ALR H2O2 inh)
CCCc1[nH]c2ccc(C#N)cc2c1CCC	ALR H2O2 inh 96.7
CC(=O)CC[C@@H]1CC[C@]2(CCCN(C(=O)C3CCCCC3)C2)O1	none (no result: Granule exo inh, GASC-1 inh, PfM18AAP inh, beta cell repl, ALR H2O2 inh)
COc1ccc(NCc2ccc([N+](=O)[O-])s2)cc1	ALR H2O2 inh 98.8
O=C(OC12CCCN(C1)/C(=C/c1ccccc1)C2)c1ccc(F)cc1 (configuration not stated)	none (no result: Granule exo inh, GASC-1 inh, PfM18AAP inh, beta cell repl, ALR H2O2 inh)
COC(=O)c1sc(-c2cccs2)cc1NC(=O)/C=C/C(=O)O	ALR H2O2 inh 98.0
COc1cc(O)c(C(CCN2CCN(c3ccccc3)CC2)c2ccc(N(C)C)cc2)c(OC)c1 (configuration not stated)	none (no result: PfM18AAP inh)
COc1cccc(-c2ccc(CC[C@H]3O[C@H]4CC[C@@H](CO)O[C@H]4C[C@H]3NC(=O)c3cnccn3)cc2)c1	none (no result: Granule exo inh, GASC-1 inh, PfM18AAP inh, beta cell repl, ALR H2O2 inh)
CC(C)N1Cc2nnn(Cc3ccccc3)c2-c2cc(F)ccc2S1(=O)=O	none (no result: Granule exo inh, GASC-1 inh, PfM18AAP inh, beta cell repl, ALR H2O2 inh)
C[C@@H]1CN([C@@H](C)CO)C(=O)c2cc(Br)cnc2O[C@@H]1CN(C)C(=O)c1ccc(F)cc1	none (no result: Granule exo inh, GASC-1 inh, PfM18AAP inh, beta cell repl, ALR H2O2 inh)
O=C(Nc1ccc2c(c1)OCO2)c1cc(C2CCCCN2S(=O)(=O)Cc2ccccc2)on1 (configuration not stated)	none (no result: GASC-1 inh, PfM18AAP inh, beta cell repl, ALR H2O2 inh)
O=C(O)CCSc1nc2ccccc2s1	ALR H2O2 inh 99.4
CN(C)c1ccc(C(=S)N2CCN(Cc3ccccc3)CC2)cc1	PfM18AAP inh 55
CC1CC(Nc2ccccc2N)=CC(=O)O1 (configuration not stated)	ALR H2O2 inh 86
OCCOc1ccc(CN2CCCC(N3CCN(c4ccc(F)cc4)CC3)C2)cc1 (configuration not stated)	none (no result: ALR H2O2 inh)
Cc1cc(=S)nc(-c2ccccn2)[nH]1	none (no result: GASC-1 inh)
O=C1/C(=C/C=C/c2ccco2)SC(=S)N1c1ccc(O)cc1	none
CCc1nn(CC(=O)Nc2ccc(Br)c(C)c2)c(=N)s1	ALR H2O2 inh 98.6
Cc1ccc(OCC(=O)NNC(=S)NC(=O)c2ccc(Br)o2)c(C)c1	ALR H2O2 inh 98
Cc1cc(C)cc(Oc2ccc(N)cc2)c1	ALR H2O2 inh 98.5
Cc1ccc(-c2csc(NC(=O)c3ccc(-c4ccccc4)cc3)n2)o1	none (no result: SMARCA2 act)
ON=C1c2ccccc2-c2ccc(O)cc21	none (no result: GASC-1 inh, PfM18AAP inh, beta cell repl, ALR H2O2 inh)
COCCn1c(SCC(=O)c2ccccc2)nc2c(c1=O)SC(C)C2 (configuration not stated)	ALR H2O2 inh 99
Cc1ccc(C(=O)NC2CCCCN(C)C2=O)c(C)c1 (configuration not stated)	none (no result: Granule exo inh, GASC-1 inh, PfM18AAP inh, beta cell repl, ALR H2O2 inh)
Cc1cc(=O)[nH]c(SCC(=O)Nc2ccc(S(=O)(=O)N3CCCCC3)cc2)n1	ALR H2O2 inh 98.2
CSC(=Cc1ccc(C(=O)c2ccc(C)cc2)n1C)S(C)=O (configuration not stated)	none (no result: Granule exo inh, GASC-1 inh, PfM18AAP inh, beta cell repl, ALR H2O2 inh)
CN(C)c1ccc(NC2=C([N+](=O)[O-])CS(=O)(=O)C2)cc1	ALR H2O2 inh 99
O=C(CCc1c[nH]c2ccccc12)Nc1ccc(Nc2ccccc2)cc1	none (no result: Granule exo inh, GASC-1 inh, PfM18AAP inh, beta cell repl, ALR H2O2 inh)
COC(=O)[C@@]12CCCCC3=C1N(CCC3)C(=O)[C@H]2CC(=O)NCc1ccccc1	none (no result: Granule exo inh, GASC-1 inh, PfM18AAP inh, beta cell repl, ALR H2O2 inh)
CCn1c(=O)n(CC(=O)N2CCCN(Cc3ccccc3)CC2)c(=O)c2ccccc21	none (no result: Granule exo inh, GASC-1 inh, PfM18AAP inh, beta cell repl, ALR H2O2 inh)
O=C1CSc2ccc(C(=O)N3CCCC(C(=O)N4CCCCC4)C3)cc2N1 (configuration not stated)	none (no result: Granule exo inh, GASC-1 inh, PfM18AAP inh, beta cell repl, ALR H2O2 inh)
CCOc1ccc(-c2nc(CSCC(=O)N3CCN(c4cccc(OC)c4)CC3)c(C)o2)cc1	ALR H2O2 inh 99.5
CN(C)CC(=O)N[C@@H]1C[C@@H]2O[C@@H](CO)CC[C@@H]2O[C@@H]1CCc1ccc(C2=CCCCC2)cc1	none (no result: Granule exo inh, GASC-1 inh, PfM18AAP inh, beta cell repl, ALR H2O2 inh)
O=C(O)C1CSC(c2coc3ccccc3c2=O)N1 (configuration not stated)	PfM18AAP inh 29, ALR H2O2 inh 99
COc1ccc(NCc2ccc([N+](=O)[O-])s2)c(OC)c1	ALR H2O2 inh 97.9 (no result: beta cell repl)
CCOC(=O)N1CCN(C(=O)CS(=O)(=O)Cc2nc(-c3cccc(OC)c3)oc2C)CC1	none
O=C(NNS(=O)(=O)c1ccc(F)cc1)c1cccc(O)c1	none
CCCCNC(=O)C(NC(=O)c1ccc2ccccc2c1)C(=O)c1ccccc1 (configuration not stated)	none (no result: GASC-1 inh, PfM18AAP inh, beta cell repl, ALR H2O2 inh)
Cn1c(=Nc2ccc(N3CCOCC3)cc2)ccc2ccccc21	ALR H2O2 inh 99.2
CCOC(=O)C1CCCN(C(=S)Nc2ccc(Nc3ccccc3)cc2)C1 (configuration not stated)	ALR H2O2 inh 97
N#CCC[C@H]1CC[C@]2(CCCN(C(=O)C3CCCC3)C2)O1	none (no result: Granule exo inh, GASC-1 inh, PfM18AAP inh, beta cell repl, ALR H2O2 inh)
COc1ccccc1/C=N\NC(=O)c1cccc(S(=O)(=O)N(C)C)c1	none (no result: Granule exo inh, GASC-1 inh, PfM18AAP inh, beta cell repl, ALR H2O2 inh)
CC(=O)Nc1ccc(NC(=O)c2c(-c3ccccc3Cl)noc2C)cc1	none
CC(=O)SC(C[N+](=O)[O-])c1cn(C(C)=O)c2ccccc12 (configuration not stated)	ALR H2O2 inh 100.1
O=C(NCc1ccccc1)c1ccc(CO)cc1	none (no result: Granule exo inh, GASC-1 inh, PfM18AAP inh, beta cell repl, ALR H2O2 inh)
Cn1cc(SCC(=O)NCC2CCCO2)c2ccccc21 (configuration not stated)	ALR H2O2 inh 97 (no result: PfM18AAP inh)
Cn1cc(SCC(=O)Nc2nccs2)c2ccccc21	ALR H2O2 inh 98
COc1ccc(N2C(=O)c3n[nH]c(C)c3C2c2ccc(F)cc2)cc1 (configuration not stated)	none (no result: Granule exo inh, GASC-1 inh, PfM18AAP inh, beta cell repl, ALR H2O2 inh)
COC(=O)Cc1[nH]nc2c1C(c1ccc(O)c(OC)c1)C(C#N)=C(N)O2 (configuration not stated)	ALR H2O2 inh 98.7
CCCCNC(=O)C[C@H]1C[C@@]2(C(=O)OC)C(=C[C@H](COCc3ccccc3)O[C@@H]2C)N(Cc2cccc3ccccc23)C1=O	none (no result: Granule exo inh, GASC-1 inh, PfM18AAP inh, beta cell repl, ALR H2O2 inh)
Cc1cccn2cc(-c3cccc(S(=O)(=O)N4CC(C)OC(C)C4)c3)nc12 (configuration not stated)	ALR H2O2 inh 96.9
Cc1ccc(O)c(-c2cc3ccccc3[nH]2)c1	GASC-1 inh inconclusive, ALR H2O2 inh 99
Cc1nc2ccc(S(=O)(=O)NCC(=O)N(C)Cc3ccc(F)cc3)cc2s1	none (no result: Granule exo inh, GASC-1 inh, PfM18AAP inh, beta cell repl, ALR H2O2 inh)
CCn1c(SCC(=O)N2CCCC2=O)nnc1-c1cccs1	none (no result: PfM18AAP inh)
COC(=O)c1cc2c(c3c4cc(OC)ccc4n(S(=O)(=O)c4ccc(OC)cc4)c13)C(=O)N(Cc1ccccc1OC)C2	none (no result: Granule exo inh, GASC-1 inh, PfM18AAP inh, beta cell repl, ALR H2O2 inh)

Source: PubChem
